Our source for the AC50 and outcome values is PubChem BioAssay (EPA / NIEHS).

Assay [1] can be described thus: CCTE_Deisenroth_AIME_384WELL_CTox_Active: Cytotoxicity Assessment (CTOX) in CCTE's 384-well Estrogen Receptor Transactivation Assay with AIME metabolic competence (metabolism positive), Deisenroth Lab (AID 2284037).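 Further: chemicals first conditioned 2 h by alginate-bound induced rat liver S9 before cells; activity means signal loss indicating cell death.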 A digest of the protocol:
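Chemicals pre-incubated 2 hours with alginate-immobilised phenobarbital/beta-naphthoflavone-induced male Sprague Dawley rat liver S9, then conditioned medium applied 24 hour to VM7Luc4E2 cells. Viability by fluorogenic protease substrate; 10-point series 0.002 - 200 uM.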

Assay [2] can be described thus: CCTE_Deisenroth_AIME_384WELL_CTox_Inactive: Cytotoxicity Assessment (CTOX) in CCTE's 384-well Estrogen Receptor Transactivation Assay without AIME metabolic competence (metabolism negative), Deisenroth Lab (AID 2284039).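 Further: cell viability via live-cell protease substrate cleaved to fluorescent probe; cells exposed 24 h to medium preincubated 2 h with alginate-water beads without S9; loss of fluorescence signal means loss of viability.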 An outline of the steps:
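Fluorescent protease-substrate viability readout after 24 h exposure of VM7Luc4E2 cells to conditioned medium. Chemicals (0.002–200 uM) first sat 2 h over alginate-water beads, no S9. Data fitted bidirectionally, loss of signal meaning viability loss.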

Assay [3] can be described thus: CCTE_Shafer_MEA_acute_network_burst_percentage: CCTE's Neural Acute Assay for Percentage of Network Bursts, Shafer Lab (AID 2284022; active means hit-call score of the fitted dose curve at least 0.9, where 1 is the maximum; inactive means score below 0.9;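 further: curves fitted for loss so actives lower network burst percentage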). An outline of the steps: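 Primary rat cortical neurons on 16-electrode MEA wells, treated on DIV 13 or 15 with compound (0.03-40 uM); 40-min baseline and 40-min post-exposure recordings at 37 C. Value is percent change in spikes within network bursts versus baseline, DMSO negative control.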

Assay [4] can be described thus: CCTE_Shafer_MEA_acute_cross_correlation_area: CCTE's Neural Acute Assay for Area of Cross Correlation, Shafer Lab (AID 2284024; active means hit-call score of the fitted dose curve at least 0.9, where 1 is the maximum; inactive means score below 0.9;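 further: area under pooled inter-electrode spike cross-correlation near zero lag as percent change from own baseline; curves fitted for loss of cross-correlation area so actives lower synchrony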). A digest of the protocol: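 Primary rat cortical neurons on 48-well MEA plates (16 electrodes/well) were recorded 40 min at baseline on DIV 13 or 15, then 40 min with compound (0.03-40 uM) at 37 C; cross-correlation area expressed as percent change from baseline.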

The nature of assay [5]: CCTE_Shafer_MEA_dev_active_electrodes_number: CCTE's Neural Network Formation Assay for Number of Active Electrodes, Shafer Lab (AID 2284040).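 On AC50: potency for loss of active electrodes versus DMSO so lower counts are hits.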 An outline of the steps:
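Primary rat cortical neurons on 16-electrode MEA wells, exposed from day 0 through day 12 with compound renewed at DIV 5 and 9 feeds. Active electrodes (mean firing ≥5 spikes/min) counted at DIV 5, 7, 9, 12; trapezoidal AUC across days, loss-of-signal versus DMSO.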

The nature of assay [6]: CCTE_Shafer_MEA_dev_bursting_electrodes_number: CCTE's Neural Network Formation Assay for Number of Bursting Electrodes, Shafer Lab (AID 2284043).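 On AC50: potency is for loss of bursting electrodes relative to DMSO.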 A digest of the protocol:
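Primary rat cortical neurons plated on 16-electrode MEA wells, exposed from day 0 with compound renewed at DIV 5 and 9. Electrodes bursting ≥1 burst per 2 min counted on days 5, 7, 9 and 12; trapezoidal AUC across days, fitted for loss versus DMSO.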

Assay [7] is described as follows: CCTE_Shafer_MEA_dev_per_burst_interspike_interval: CCTE's Neural Network Formation Assay for Burst Interspike Interval, Shafer Lab (AID 2284044; active means hit-call score of the fitted dose curve at least 0.9, where 1 is the maximum; inactive means score below 0.9;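 further: mean spike spacing inside bursts as AUC over recordings on days 5 7 9 12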). An outline of the steps:
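Rat cortical primary cultures, 16 electrodes/well; compound from plating, renewed with full media change DIV 5 and 9. Spikes via adaptive detector; per-burst ISI well-mean over active bursting electrodes; AUC of DIV 5/7/9/12 recordings; loss-direction fit vs DMSO.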

Assay [8] deals with Estrogen receptor (Homo sapiens) (UniProt P03372). Kind of assay: CCTE_Deisenroth_AIME_384WELL_LUC_Inactive: CCTE's 384-well Estrogen Receptor Transactivation Assay without AIME metabolic competence (ERTA luciferase; metabolism negative), Deisenroth Lab (AID 2284038).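 Further: VM7Luc4E2 breast cells given medium preincubated 2 h with S9-free microspheres; hits raise estrogen receptor luciferase signal so potencies reflect agonists.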 Here is the method:
CCTE_Deisenroth_AIME_384WELL (AIME metabolism assay) is a cell-based, single-readout assay that uses VM7Luc4E2, a human mammary gland/breast cell line, with measurements taken at 24 hour after chemical dosing in a 384-well plate.CCTE_Deisenroth_AIME_384WELL_LUC_Inactive is one of four assay components measured or calculated from the CCTE_Deisenroth_AIME_384WELL assay. It is designed to make measurements of luciferase induction, a form of inducible reporter, as detected with bioluminescence signals by luciferase-coupled ATP quantitation technology.CCTE_Deisenroth_AIME_384WELL_LUC_Inactive is a component of the CCTE_Deisenroth_AIME_384WELL assay that measures the effect of retroftting the VM7Luc ERTA assay with the Alginate Immobolization of Metabolic Enzymes (AIME) metabolism method. AIME is optimized to impart phase I hepatic metabolism using phenobarbital/beta-naphthoflavone induced hepatic S9 from male Sprague Dawley rats. Parent chemicals are incubated for 2 hours in the AIME assay prior to transfer to the VM7Luc ERTA assay plate. […] This endpoint evaluates reporter induction in metabolism negative mode. Using a type of inducible reporter in VM7Luc cells, gain-of-signal activity can be used to understand changes in the reporter gene as they relate to xenobiotic metabolism and the gene ESR1. This assay endpoint, CCTE_Deisenroth_AIME_384WELL_LUC_Inactive, was analyzed in the positive analysis fitting direction relative to 17beta-estradiol as the positive control in the ERTA assay. To generalize the intended target to other relatable targets, this assay endpoint is annotated to the nuclear receptor intended target family, where the subfamily is steroidal.
The AIME procedure consists of a preparative "pre-stamping" step using a barium chloride/poly-L-lysine (PLL) solution followed by "stamping" the lid in alginate-hepatic S9 (metabolism positive) or alginate-water (metabolism negative) to form microspheres. Once stamping is completed, the AIME lids are placed in duplicate microplates (metabolism positive or negative) containing chemical solutions and incubated for two hours to facilitate metabolic reactions. The conditioned medium, containing parent chemical or metabolites, is then transferred to the cell-based VM7Luc Estrogen Receptor Transactivation Assay (ERTA) for 24 hours. A typical experimental design tests a 10-point concentration series (0.002 - 200 uM) for 8 compounds (96-well format)1 or 32 compounds (384-well format)2 in single technical replicate. AIME assay controls include trans-stilbene (bioactivated control) and ethylparaben (bioinactivated control). ERTA assay plate controls include 17-beta estradiol (positive control) and DMSO (solvent control). Experiments typically comprise a minimum of four experimental replicates (n=4).

Assay [9] has the same target. Kind of assay: CCTE_Deisenroth_AIME_384WELL_LUC_Shift: CCTE's 384-well Estrogen Receptor Transactivation Assay with AIME metabolic competence data shift (ERTA luciferase; difference in metabolism positive and negative), Deisenroth Lab (AID 2284041; active means hit-call score of the fitted dose curve at least 0.9, where 1 is the maximum; inactive means score below 0.9;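 further: shift is response with S9 minus without S9 so positive means metabolism raised ER signal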). A digest of the protocol: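 Chemicals (0.002–200 uM, 10 points) pre-incubated 2 h with alginate-encapsulated induced male Sprague Dawley rat liver S9 or S9-free, then medium applied 24 h to VM7Luc4E2 cells; luciferase. Endpoint is per-concentration difference, S9-positive minus negative.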

Assay [10] shares this target. Description: CCTE_Deisenroth_AIME_384WELL_LUC_Active: CCTE's 384-well Estrogen Receptor Transactivation Assay with AIME metabolic competence (ERTA luciferase; metabolism positive), Deisenroth Lab (AID 2284030). An outline of the steps: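 Test chemicals (10-point series, 0.002 - 200 uM) were preincubated 2 hours with alginate-immobilized phenobarbital/beta-naphthoflavone-induced male Sprague Dawley rat liver S9; conditioned medium then went onto VM7Luc4E2 breast cells for 24 hour. Luciferase gain-of-signal fitted relative to 17beta-estradiol.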

Results filed as inconclusive are left out. A structure can be active in one record and inactive in another. Active and inactive are the calls of the source. How the source made its calls, unless noted: active means hit-call score of the fitted dose curve at least 0.9, where 1 is the maximum; inconclusive means response in the unintended direction; inactive means score below 0.9.

Chain of Estrogen receptor (Homo sapiens) (P03372 whole entry, looked up): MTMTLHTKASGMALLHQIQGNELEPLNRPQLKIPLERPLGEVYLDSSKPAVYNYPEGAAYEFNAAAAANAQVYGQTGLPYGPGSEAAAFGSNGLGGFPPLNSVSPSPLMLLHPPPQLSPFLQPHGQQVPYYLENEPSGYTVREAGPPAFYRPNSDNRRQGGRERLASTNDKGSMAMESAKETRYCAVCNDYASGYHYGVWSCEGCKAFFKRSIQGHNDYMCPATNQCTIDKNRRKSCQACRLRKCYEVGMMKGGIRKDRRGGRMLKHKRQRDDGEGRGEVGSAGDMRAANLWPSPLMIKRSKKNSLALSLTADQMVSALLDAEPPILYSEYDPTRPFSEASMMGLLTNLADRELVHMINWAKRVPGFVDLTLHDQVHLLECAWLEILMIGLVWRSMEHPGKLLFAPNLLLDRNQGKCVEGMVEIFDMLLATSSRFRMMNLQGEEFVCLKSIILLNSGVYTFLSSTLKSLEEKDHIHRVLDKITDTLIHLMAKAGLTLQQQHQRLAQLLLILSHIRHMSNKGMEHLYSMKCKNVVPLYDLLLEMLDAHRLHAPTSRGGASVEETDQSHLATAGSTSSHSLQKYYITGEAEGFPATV

Take `c1cnc2c(c1)ccc1cccnc12`: the concentration at half-maximal activity (AC50) (usually the midpoint of the concentration-response curve, whichever way the signal moves) is 30.9 µM (active) in assay [1] and 15.7 µM (active) in [2].
In the case of `O=C1NS(=O)(=O)c2ccccc21`, the outcome in assay [3], in assay [5], in [6] and in [7] was inactive. Further, the concentration at half-maximal activity (AC50) in assay [4] was 0.00962 µM (active).
For `CC(=O)Nc1ccc(O)cc1`, the outcome in assay [3], in assay [4], in assay [1], in assay [5], in assay [6] and in [7] was inactive. For the same compound, in [6], the half-maximal activity concentration (AC50) was 0.0824 µM (active).
Take `CCCCCCCCCCCCOC(=O)c1cc(O)c(O)c(O)c1`: the outcome in assay [1], in [8] and in [9] was inactive. Moreover, in assay [2], the half-maximal activity concentration (AC50) is 128 µM (active).
Turning to `CCCCCCCCCCCC`, the outcome in [3], in assay [4] and in assay [1] was inactive. Besides, in assay [2], the half-maximal activity concentration (AC50) is 100 µM (active).
`N=C(N)c1ccc(OCCCCCOc2ccc(C(=N)N)cc2)cc1`: the compound was called inactive in assay [3] and in assay [4].
`CCCCC(CC)C(=O)O` (configuration not stated): the compound was called inactive in assay [1] and in assay [2].
As for `CCCCCCCCCC=CCC1CC(=O)OC1=O` (configuration not stated), the call in assay [10], in assay [8], in assay [2] and in assay [9] was inactive.
As for `CCCCC=O`, the AC50 in assay [3] was 32.7 µM (active). Further, the outcome in assay [4] was inactive.
On to `CN(C)CCOC(c1ccccc1)c1ccccc1`, for which the concentration at half-maximal activity (AC50) was 7.74 µM (active) in assay [3], 6.36 µM (active) in assay [5] and 4.33 µM (active) in assay [6]. Besides, the outcome in assay [4] and in [7] was inactive.
Take `CCCCCCCCCCCCOS(=O)(=O)O`: the AC50 in [1] was 143 µM (active); in [2], 147 µM (active).
On to `Oc1ccc(Cc2ccccc2O)cc1`, for which, in assay [3], the call was inactive. Also, the half-maximal activity concentration (AC50) in assay [4] was 0.00812 µM (active).
As to `O=S(=O)(O)c1ccccc1`, the call in assay [1] was inactive.
On to `Cc1cc(Cc2cc(C)cc(C(C)(C)C)c2O)c(O)c(C(C)(C)C)c1`, for which the concentration at half-maximal activity (AC50) in assay [1] was 43.1 µM (active); in assay [2], 41.8 µM (active). Moreover, the outcome in assay [9] was inactive.
Take `CCCCc1ccc2ccccc2c1S(=O)(=O)O`: the compound was classed as inactive in assay [10], in [8], in [2] and in [9].
In the case of `NC(=NCCCCCCN=C(N)/N=C(\N)Nc1ccc(Cl)cc1)/N=C(\N)Nc1ccc(Cl)cc1`, the AC50 in assay [1] is 59.5 µM (active); in [2], 46.8 µM (active). Moreover, in assay [9], the outcome was inactive.
